This passage reports outcome and AC50 results from PubChem BioAssay (EPA / NIEHS).

For orientation: AC50 means the concentration at which the activity in the assay is half-maximal.

Settings in all cases: primary human HUVEC with PBMC; actives raise or lower the signal
The nature of experiment [1]: BSK_LPS_PGE2: BioMAP Diversity Plus: LPS Assay for Prostaglandin E2 (PGE2) Biomarker Activity (AID 2283082).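 As to AC50: secreted prostaglandin E2 measured by ELISA in LPS-stimulated co-culture.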 Summed up: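 LPS-activated HUVEC/PBMC co-culture; cmpd dosed, 24 h; PGE2 by ELISA; bidirectional fit vs DMSO; SRB (0.1%, TCA-fixed, 560 nm) in parallel plates for overt cytotox.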
Read-out in experiment [2]: Macrophage colony-stimulating factor (MCSF), CSF1 (gene 1435)
The experiment can be described thus: BSK_LPS_MCSF: BioMAP Diversity Plus: LPS Assay for Macrophage colony-stimulating factor (MCSF) Biomarker Activity (AID 2283083). In a few lines:
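HUVEC–PBMC co-culture, M-CSF measured by ELISA 24 h after chemical dosing. Fitted in both directions relative to DMSO as negative control; overt cytotoxicity assessed by SRB total-protein staining in parallel cultures.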

Read-out in experiment [3]: Tissue Factor, F3 (gene 2152)
The experiment can be described thus: BSK_LPS_TissueFactor: BioMAP Diversity Plus: LPS Assay for Tissue Factor Biomarker Activity (AID 2283084). Summed up: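 Human umbilical vein endothelial cells co-cultured with PBMC were dosed with compound. Cell-surface CD142 was measured by ELISA 24 h later. Activity was fitted bidirectionally against DMSO, with SRB total-protein staining in parallel cultures for cytotoxicity.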

Read-out in experiment [4]: Tumor necrosis factor (Homo sapiens) (UniProt P01375)
The experiment can be described thus: BSK_LPS_TNFa: BioMAP Diversity Plus: LPS Assay for Tumour Necrosis Factor alpha (TNFa) Biomarker Activity (AID 2283085). In a few lines:
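Read-out is ELISA of TNFa in primary human endothelial cell–PBMC co-cultures at 24 h after compound. Activity in either direction was fitted against DMSO.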

Read-out in experiment [5]: Vascular cell adhesion molecule 1 (VCAM1), VCAM1 (gene 7412)
The experiment can be described thus: BSK_LPS_VCAM1: BioMAP Diversity Plus: LPS Assay for Vascular cell adhesion molecule 1 (VCAM1) Biomarker Activity (AID 2283086). In a few lines: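 HUVEC + PBMC co-culture, LPS system; compound 24 h; VCAM-1 by ELISA; bidirectional fit vs DMSO control; parallel SRB (0.1%, TCA-fixed, 560 nm) for cytotoxicity.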

Read-out in the next experiment: CD38, CD38 (gene 952)
The experiment can be described thus: BSK_SAg_CD38: BioMAP Diversity Plus: SAg Assay for CD38 Biomarker Activity (AID 2283087). Summed up: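 Human HUVEC plus PBMC co-culture stimulated with superantigen; CD38 measured by ELISA 24 h after chemical dosing. Fluorescence read-out, bidirectional fit against DMSO; cytotoxicity tracked in parallel by SRB and Alamar Blue.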

Read-out in another experiment: CD40, CD40 (gene 958)
The experiment can be described thus: BSK_SAg_CD40: BioMAP Diversity Plus: SAg Assay for CD40 Biomarker Activity (AID 2283088). Summed up: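 HUVEC plus PBMC co-culture, superantigen-activated, with CD40 read by ELISA 24 h after dosing. Curves fitted in both directions against DMSO. Overt cytotoxicity checked by parallel SRB total-protein staining.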

Read-out in a further experiment: CD69, CD69 (gene 969)
The experiment can be described thus: BSK_SAg_CD69: BioMAP Diversity Plus: SAg Assay for CD69 Biomarker Activity (AID 2283089).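 As to AC50: cell surface CD69 protein quantified by ELISA with fluorescence detection.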 Summed up: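 ELISA, fluorescence read-out: CD69 on human umbilical vein endothelial cell + PBMC co-culture, 24 h post-dosing. Gain or loss of signal fitted bidirectionally against DMSO baseline.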

Read-out in experiment [6]: Monocyte Chemoattractant Protein-1 (MCP1), CCL2 (gene 6347)
The experiment can be described thus: BSK_SAg_MCP1: BioMAP Diversity Plus: SAg Assay for Monocyte Chemoattractant Protein-1 (MCP1) Biomarker Activity (AID 2283090). Summed up:
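MCP-1 levels in the endothelial–PBMC SAg co-culture were quantified by ELISA at 24 h post-dosing; both increases and decreases versus DMSO scored. Cytotoxicity monitored by SRB total protein in parallel cultures.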

Read-out in experiment [7]: E-selectin (Homo sapiens) (UniProt P16581)
The experiment can be described thus: BSK_SAg_Eselectin: BioMAP Diversity Plus: SAg Assay for Eselectin Biomarker Activity (AID 2283091). Summed up: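 Human umbilical vein endothelial cells co-cultured with peripheral blood mononuclear cells, SAg system. E-selectin is measured by ELISA 24 h after dosing and fitted bidirectionally against DMSO. Cytotoxicity is checked by SRB staining of parallel cultures.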

Values joined by “and” are separate entries in the source; they are usually repeats but may differ in a detail not shown here. Equal entries are not always repeated. Some compounds were tested as several samples or in several runs, with calls that do not always agree. Active and inactive are the calls of the source. The calls were made as follows: active = hit-call score of the fitted dose curve at least 0.9, where 1 is the maximum; inactive = score below 0.9.

Sequence of E-selectin (Homo sapiens) (P16581 whole entry, looked up): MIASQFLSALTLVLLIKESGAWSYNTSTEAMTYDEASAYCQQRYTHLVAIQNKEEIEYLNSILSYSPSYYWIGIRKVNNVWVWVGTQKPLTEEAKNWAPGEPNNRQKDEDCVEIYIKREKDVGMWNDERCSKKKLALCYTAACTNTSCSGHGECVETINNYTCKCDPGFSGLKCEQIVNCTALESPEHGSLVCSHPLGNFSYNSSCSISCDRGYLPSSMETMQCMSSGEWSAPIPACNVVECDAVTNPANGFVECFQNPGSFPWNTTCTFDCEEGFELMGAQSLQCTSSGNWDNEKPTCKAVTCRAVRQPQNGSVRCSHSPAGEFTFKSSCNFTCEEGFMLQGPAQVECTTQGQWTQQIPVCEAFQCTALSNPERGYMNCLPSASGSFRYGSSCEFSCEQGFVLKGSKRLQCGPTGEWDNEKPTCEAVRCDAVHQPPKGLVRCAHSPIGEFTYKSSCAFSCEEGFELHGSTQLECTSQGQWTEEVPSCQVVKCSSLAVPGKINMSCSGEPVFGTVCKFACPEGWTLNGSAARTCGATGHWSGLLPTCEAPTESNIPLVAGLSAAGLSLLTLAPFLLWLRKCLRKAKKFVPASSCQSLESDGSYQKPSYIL
Sequence of Tumor necrosis factor (Homo sapiens) (P01375 whole entry, looked up): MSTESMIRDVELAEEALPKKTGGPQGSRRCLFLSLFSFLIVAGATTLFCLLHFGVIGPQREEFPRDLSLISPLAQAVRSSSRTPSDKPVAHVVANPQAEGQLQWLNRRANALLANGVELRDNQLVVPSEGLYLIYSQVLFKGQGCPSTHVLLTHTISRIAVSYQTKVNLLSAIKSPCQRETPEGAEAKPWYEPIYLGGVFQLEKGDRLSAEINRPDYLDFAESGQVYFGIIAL

Regarding `Clc1ccc(Cl)cc1`, the outcome in experiment [1] is “inactive”; in [2] it was “inactive”; in experiment [3], “inactive”; in experiment [4], “inactive”; in [5], “inactive”; with CD38, CD38 (gene 952), “inactive”. The outcome in the experiment with CD40, CD40 (gene 958) is “inactive”; in the experiment with CD69, CD69 (gene 969) it was “inactive”; in [6], “inactive”; in [7], “inactive”.
`COc1ccc(O)c(C(C)(C)C)c1`: the AC50 in experiment [1] was 1.71 µM (active) and 2.48 µM (active) and 4.59 µM (active); with CD40, CD40 (gene 958), 28.9 µM (active). The outcome is “inactive” in experiment [2]; “inactive” in experiment [3]; “inactive” in [4]; “inactive” in experiment [5]; “inactive” with CD38, CD38 (gene 952); “inactive” in the experiment with CD40, CD40 (gene 958). For the same molecule, the outcome in the experiment with CD69, CD69 (gene 969) was “inactive”; in experiment [6] it was “inactive”; in [7] it was “inactive”.
Take `Cc1cccc([N+](=O)[O-])c1`: the outcome in experiment [1] is “inactive”; in [2], “inactive”; in experiment [3], “inactive”; in experiment [4], “inactive”; in [5] it was “inactive”; with CD38, CD38 (gene 952), “inactive”. For the same molecule, the outcome was “inactive” with CD40, CD40 (gene 958); “inactive” in the experiment with CD69, CD69 (gene 969); “inactive” in [6]; “inactive” in experiment [7].
Consider `CC(C)(c1ccccc1)c1ccc(O)cc1`, for which the AC50 in [1] is 12.4 µM (active); in experiment [2], 33.6 µM (active); in experiment [3], 32.2 µM (active); in experiment [5], 33.4 µM (active); with CD38, CD38 (gene 952), 31.2 µM (active); with CD40, CD40 (gene 958), 31.1 µM (active). For the same molecule, the AC50 was 37.9 µM (active) in the experiment with CD69, CD69 (gene 969); 36.1 µM (active) in experiment [6]; 33.5 µM (active) in [7].
In the case of `C[C@]12CCC(=O)C=C1CC[C@@H]1[C@@H]2CC[C@]2(C)C(=O)CC[C@@H]12`, the outcome in [1] is “inactive”; in [2] it was “inactive”; in experiment [3], “inactive”; in [4] it was “inactive”; in [5] it was “inactive”; with CD38, CD38 (gene 952), “inactive”. Moreover, the outcome was “inactive” in the experiment with CD40, CD40 (gene 958); “inactive” in the experiment with CD69, CD69 (gene 969); “inactive” in experiment [6]; “inactive” in experiment [7].
As to `NS(=O)(=O)C(F)(F)C(F)(F)C(F)(F)C(F)(F)C(F)(F)C(F)(F)C(F)(F)C(F)(F)F`, the AC50 is 52.2 µM (active) and 51.9 µM (active) in [1]; 30.9 µM (active) and 54.9 µM (active) and 51.8 µM (active) in [2]; 44.6 µM (active) in experiment [3]; 53.8 µM (active) and 46.6 µM (active) in experiment [5]; 27.8 µM (active) and 43.8 µM (active) and 42.4 µM (active) with CD38, CD38 (gene 952); 27.7 µM (active) and 46.1 µM (active) and 45.8 µM (active) with CD40, CD40 (gene 958). The AC50 with CD69, CD69 (gene 969) was 27.4 µM (active) and 40.8 µM (active) and 43.4 µM (active); in experiment [6], 31.2 µM (active) and 54.2 µM (active) and 54.5 µM (active); in experiment [7], 20 µM (active) and 45.5 µM (active) and 49 µM (active). In addition, the result in [1], in [3] and in experiment [5] was inactive.
With `CN(C)c1nc(=O)n(C2CCCCC2)c(=O)n1C`, the outcome in experiment [1] was “inactive”; in experiment [2], “inactive”; in [3], “inactive”; in experiment [4] it was “inactive”; in experiment [5] it was “inactive”; with CD38, CD38 (gene 952), “inactive”. Besides, the outcome was “inactive” in the experiment with CD40, CD40 (gene 958); “inactive” in the experiment with CD69, CD69 (gene 969); “inactive” in experiment [6]; “inactive” in experiment [7].
Turning to `CCOCCOC(C)=O`, the outcome was “inactive” in experiment [1]; “inactive” in experiment [2]; “inactive” in experiment [3]; “inactive” in experiment [4]; “inactive” in experiment [5]; “inactive” with CD38, CD38 (gene 952). Besides, the outcome in the experiment with CD40, CD40 (gene 958) was “inactive”; with CD69, CD69 (gene 969), “inactive”; in experiment [6], “inactive”; in experiment [7], “inactive”.
Turning to `CCOC(=O)C(O)(c1ccc(Cl)cc1)c1ccc(Cl)cc1`, the outcome in experiment [1] was inactive. Further, the AC50 in experiment [2] is 28.2 µM (active); in experiment [3] it was 34 µM (active); in experiment [4], 39.3 µM (active); in experiment [5], 34 µM (active); in the experiment with CD38, CD38 (gene 952) it was 29.4 µM (active); in the experiment with CD40, CD40 (gene 958) it was 30.4 µM (active). The AC50 in the experiment with CD69, CD69 (gene 969) is 36 µM (active); in [6], 35.2 µM (active); in experiment [7], 31.7 µM (active).
Regarding `CCC(C)(CC)c1cc(NC(=O)c2c(OC)cccc2OC)on1`, the outcome in [1] is “inactive”; in [2], “inactive”; in experiment [3] it was “inactive”; in experiment [4], “inactive”; in experiment [5], “inactive”; with CD38, CD38 (gene 952) it was “inactive”. For the same molecule, the outcome was “inactive” with CD40, CD40 (gene 958); “inactive” with CD69, CD69 (gene 969); “inactive” in [6]; “inactive” in experiment [7].
Regarding `c1ccc(-c2ccccc2)cc1`, the outcome in experiment [1] was “inactive”; in [2], “inactive”; in [3] it was “inactive”; in [4], “inactive”; in [5], “inactive”; in the experiment with CD38, CD38 (gene 952) it was “inactive”. Also, the outcome was “inactive” with CD40, CD40 (gene 958); “inactive” with CD69, CD69 (gene 969); “inactive” in [6]; “inactive” in experiment [7].
Consider `O=NN(c1ccccc1)c1ccccc1`, for which the results for the AC50 in experiment [1] and in [4] were 2.14 µM (active) and 3.97 µM (active), respectively. Also, the outcome in [2] was “inactive”; in experiment [3] it was “inactive”; in [5] it was “inactive”; with CD38, CD38 (gene 952), “inactive”; with CD40, CD40 (gene 958) it was “inactive”; with CD69, CD69 (gene 969), “inactive”. The outcome in experiment [6] and in experiment [7] was inactive.
For `c1cc2ccc3cccc4ccc(c1)c2c34`, the result in [1], in experiment [2], in experiment [3], in [4], in experiment [5] and in [6] was inactive. The result in experiment [7] was inactive. Besides, the AC50 with CD38, CD38 (gene 952) is 11.5 µM (active); with CD69, CD69 (gene 969) it was 4.13 µM (active).
On to `O=C(O)C(F)(F)C(F)(F)C(F)(F)C(F)(F)C(F)(F)C(F)(F)C(F)(F)C(F)(F)C(F)(F)F`, for which the AC50 in experiment [1] was 24.7 µM (active) and 39 µM (active); in experiment [2], 58.7 µM (active) and 52.5 µM (active); in experiment [3] it was 45.6 µM (active) and 50.6 µM (active); in experiment [5], 31.2 µM (active) and 56.6 µM (active) and 55.5 µM (active); with CD38, CD38 (gene 952), 30.4 µM (active) and 53 µM (active) and 51.9 µM (active); with CD40, CD40 (gene 958), 32.3 µM (active) and 51.6 µM (active) and 44.6 µM (active). For the same molecule, the AC50 with CD69, CD69 (gene 969) is 29.2 µM (active) and 46.9 µM (active) and 46.4 µM (active); in experiment [6] it was 30.6 µM (active) and 50.1 µM (active) and 49.7 µM (active); in experiment [7] it was 34.3 µM (active) and 54.9 µM (active) and 52.9 µM (active). Further, the result in experiment [1], in experiment [2] and in experiment [3] was inactive.
For the molecule `O=C(NC(=O)c1cc(F)c(F)cc1Cl)Nc1cc(F)ccc1N1CCC(C(=O)O)CC1`, the outcome is “inactive” in experiment [1]; “inactive” in experiment [2]; “inactive” in [3]; “inactive” in [5]; “inactive” in the experiment with CD38, CD38 (gene 952); “inactive” with CD40, CD40 (gene 958). The outcome in the experiment with CD69, CD69 (gene 969) is “inactive”; in experiment [6] it was “inactive”; in [7], “inactive”. For the same molecule, in experiment [4], the AC50 was 10 µM (active).
